Measured values: the OligoGym collection

The sequences below were run against RPS6KA5 (assay: pooled miR-30 sensor sort-seq; sequence = guide strand). Settings: shRNA.

Going from TACACGTCAAACTTCGGTCATG to TTCATCTCGAATGACTGGCTTA, the sensor-assay potency score (higher = more potent) rises from -0.748 to 0.378.

First: TTGCTGATTATTTTGACTGCAA
Second: TTTTTATGCACACACTTTCGAC
The sensor-assay potency score (higher = more potent) of the first is higher: 0.0107 for the first, -1.13 for the second.

Compared with TTTCTGTGAACTCTTCTGCAAA, TCACTTTTTAATATTCTCCTAG is higher in sensor-assay potency score (higher = more potent): -1.11 for the first, -0.3 for the second.

Compared with TTTTTCTCCATCAACAGTGAAA, TTTGTTTGGATCTACTGTGAGA is lower in sensor-assay potency score (higher = more potent): -1.03 for the first, -1.04 for the second.

Going from TTCTTCATGATTTCCACCGCGC to TACAGCTGAAACAAGCTTCCTC, the sensor-assay potency score (higher = more potent) falls from 0.302 to 0.279.

Work on TTCTCCTAGATATCTCAGCTTG yielded a sensor-assay potency score (higher = more potent) of -0.946.

Each sequence was assayed against RRP12 in the same assay as above. Settings: shRNA.

Going from TTGTAAATCATTCTCACTGGGA to TTCAACTTAGCTGAGACACCAG, the sensor-assay potency score (higher = more potent) falls from 0.0361 to -0.063.

First: TTGTTGTCATCAGAGCAGCGAA
Second: TGCAGCTTCATCTTCTTCCTGC
The sensor-assay potency score (higher = more potent) of the first is lower: -1.32 for the first, 0.0542 for the second.

Compared with TCGACTGTCAGGTCACTCCTTC, TCAACTTAGCTGAGACACCAGA is lower in sensor-assay potency score (higher = more potent): -0.238 for the first, -0.378 for the second.

First: TATGTAACTTCACAGCATCGAC
Second: TTTCTGGTGCTTGAGCTTCTGG
The sensor-assay potency score (higher = more potent) of the first is lower: -0.864 for the first, -0.862 for the second.

Compared with TAGATCTTAGATTCCACTGTGC, TAACTTCACAGCATCGACTGTC is lower in sensor-assay potency score (higher = more potent): 0.564 for the first, 0.541 for the second.

First: TTGCTCTCTAGGTAGGGCCGGA
Second: TTGAGCTCTGCTGACAGGGTGC
The sensor-assay potency score (higher = more potent) of the first is lower: -0.614 for the first, -0.0342 for the second.
